The results in this text go back to ChEMBL document CHEMBL1961873, “Compounds: GSK PKIS; Assays: Nanosyn kinase panel” (2012).

The target of assay [1] is Serine/threonine-protein kinase pim-2 (Homo sapiens) (UniProt Q9P1W9). The settings on record: at 1 µM.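 Also: each value is a mean of the inhibition measurements against the kinase.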
Assay [2] has as its target Serine/threonine-protein kinase pim-3 (Homo sapiens) (UniProt Q86V86). The following applies: at 0.1 µM.
The target is the same in assay [3]. The following applies: at 1 µM.
In assay [4] the target is T1, MAP kinase-activated protein kinase 5 (Homo sapiens) (UniProt Q8IW41).
T1 sequence (whole entry): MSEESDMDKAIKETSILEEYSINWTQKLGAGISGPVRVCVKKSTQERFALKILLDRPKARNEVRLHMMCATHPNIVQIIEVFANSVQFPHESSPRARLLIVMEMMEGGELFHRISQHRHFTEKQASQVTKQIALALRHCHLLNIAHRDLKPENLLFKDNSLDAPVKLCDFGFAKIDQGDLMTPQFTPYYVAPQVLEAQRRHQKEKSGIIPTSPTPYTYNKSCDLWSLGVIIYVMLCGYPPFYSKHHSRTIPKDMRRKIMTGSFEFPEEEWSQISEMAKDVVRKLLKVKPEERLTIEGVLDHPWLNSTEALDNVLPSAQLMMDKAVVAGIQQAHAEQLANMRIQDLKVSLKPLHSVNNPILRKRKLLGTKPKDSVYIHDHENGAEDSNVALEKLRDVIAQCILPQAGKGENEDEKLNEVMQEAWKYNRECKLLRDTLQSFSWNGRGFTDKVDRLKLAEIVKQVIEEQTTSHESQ
The settings on record: at 0.1 µM.

Assay [5] deals with T1, MAP kinase-activated protein kinase 5 (Homo sapiens). The following applies: at 1 µM.
Assay [6] has as its target Serine/threonine-protein kinase SIK1 (Homo sapiens) (UniProt P57059). The settings on record: at 0.1 µM.
For assay [7] the target is unchanged. The settings on record: at 1 µM.
Assay [8] deals with Serine/threonine-protein kinase SIK2 (Homo sapiens) (UniProt Q9H0K1). The following applies: at 0.1 µM.
Chain of Serine/threonine-protein kinase SIK2 (Homo sapiens) (Q9H0K1 whole entry, looked up): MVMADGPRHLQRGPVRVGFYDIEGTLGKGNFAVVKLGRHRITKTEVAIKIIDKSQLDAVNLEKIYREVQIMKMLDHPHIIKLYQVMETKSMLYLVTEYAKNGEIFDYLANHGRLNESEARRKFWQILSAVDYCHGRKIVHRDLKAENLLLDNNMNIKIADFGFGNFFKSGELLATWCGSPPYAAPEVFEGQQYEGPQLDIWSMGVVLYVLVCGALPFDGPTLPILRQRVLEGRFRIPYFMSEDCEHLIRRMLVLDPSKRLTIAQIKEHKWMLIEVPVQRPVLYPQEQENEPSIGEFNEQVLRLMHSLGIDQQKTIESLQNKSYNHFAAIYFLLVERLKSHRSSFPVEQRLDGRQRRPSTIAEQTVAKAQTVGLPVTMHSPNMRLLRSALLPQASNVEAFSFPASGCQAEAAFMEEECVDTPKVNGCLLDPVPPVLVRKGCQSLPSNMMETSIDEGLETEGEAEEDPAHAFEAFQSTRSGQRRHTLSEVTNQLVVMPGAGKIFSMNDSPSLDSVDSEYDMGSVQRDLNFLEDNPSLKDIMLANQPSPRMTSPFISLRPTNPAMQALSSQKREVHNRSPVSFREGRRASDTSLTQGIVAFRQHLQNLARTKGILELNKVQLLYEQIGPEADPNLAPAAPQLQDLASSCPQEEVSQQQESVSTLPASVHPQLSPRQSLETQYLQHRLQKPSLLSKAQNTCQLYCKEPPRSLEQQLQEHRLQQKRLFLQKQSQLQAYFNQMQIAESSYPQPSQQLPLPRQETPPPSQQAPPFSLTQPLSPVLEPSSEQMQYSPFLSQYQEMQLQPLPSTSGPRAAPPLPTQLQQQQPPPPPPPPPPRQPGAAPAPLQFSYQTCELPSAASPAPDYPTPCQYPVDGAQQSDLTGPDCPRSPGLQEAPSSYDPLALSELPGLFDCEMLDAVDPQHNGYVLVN
For assay [9] the target is unchanged. The settings on record: at 1 µM.
The target in assay [10] is T2, Serine/threonine-protein kinase TBK1 (Homo sapiens) (UniProt Q9UHD2).
T2 sequence (whole entry): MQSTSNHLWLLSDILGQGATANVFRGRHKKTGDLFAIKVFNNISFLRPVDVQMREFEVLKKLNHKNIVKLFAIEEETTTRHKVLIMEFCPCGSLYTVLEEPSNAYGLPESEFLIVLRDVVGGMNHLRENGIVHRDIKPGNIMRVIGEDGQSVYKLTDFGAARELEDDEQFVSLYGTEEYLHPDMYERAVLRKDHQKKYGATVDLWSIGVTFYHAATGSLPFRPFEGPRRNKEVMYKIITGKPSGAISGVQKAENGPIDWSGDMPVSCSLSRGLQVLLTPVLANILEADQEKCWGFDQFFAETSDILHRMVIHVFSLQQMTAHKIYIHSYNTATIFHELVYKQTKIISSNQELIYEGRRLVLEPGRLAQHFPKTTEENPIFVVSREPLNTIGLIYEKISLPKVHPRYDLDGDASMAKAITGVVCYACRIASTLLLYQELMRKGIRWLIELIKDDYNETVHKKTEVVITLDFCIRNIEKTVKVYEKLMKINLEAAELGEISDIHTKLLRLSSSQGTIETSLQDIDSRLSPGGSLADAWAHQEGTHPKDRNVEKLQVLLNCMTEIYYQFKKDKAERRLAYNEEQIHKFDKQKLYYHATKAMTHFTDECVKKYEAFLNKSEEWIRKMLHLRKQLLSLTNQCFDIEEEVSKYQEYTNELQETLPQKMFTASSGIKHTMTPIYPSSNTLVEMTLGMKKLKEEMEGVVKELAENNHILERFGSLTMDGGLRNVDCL
The settings on record: at 0.1 µM.

For assay [11], the target named is T2, Serine/threonine-protein kinase TBK1 (Homo sapiens). The settings on record: at 1 µM.
Assay [12] has as its target T3, Testis-specific serine/threonine-protein kinase 1 (Homo sapiens) (UniProt Q9BXA7).
T3 sequence (whole entry): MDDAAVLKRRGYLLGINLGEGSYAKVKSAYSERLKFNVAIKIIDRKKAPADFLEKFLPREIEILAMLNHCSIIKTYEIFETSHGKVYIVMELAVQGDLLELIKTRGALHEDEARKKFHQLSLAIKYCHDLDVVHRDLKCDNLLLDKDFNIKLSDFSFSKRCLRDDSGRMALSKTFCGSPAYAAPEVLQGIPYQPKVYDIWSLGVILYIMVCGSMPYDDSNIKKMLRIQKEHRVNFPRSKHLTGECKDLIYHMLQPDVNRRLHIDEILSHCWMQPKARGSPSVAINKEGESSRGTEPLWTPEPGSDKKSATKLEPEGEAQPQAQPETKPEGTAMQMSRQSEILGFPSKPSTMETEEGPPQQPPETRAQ
The following applies: at 0.1 µM.

Assay [13] deals with T3, Testis-specific serine/threonine-protein kinase 1 (Homo sapiens). The settings on record: at 1 µM.
The target in assay [14] is T4, Testis-specific serine/threonine-protein kinase 2 (Homo sapiens) (UniProt Q96PF2).
T4 sequence (whole entry): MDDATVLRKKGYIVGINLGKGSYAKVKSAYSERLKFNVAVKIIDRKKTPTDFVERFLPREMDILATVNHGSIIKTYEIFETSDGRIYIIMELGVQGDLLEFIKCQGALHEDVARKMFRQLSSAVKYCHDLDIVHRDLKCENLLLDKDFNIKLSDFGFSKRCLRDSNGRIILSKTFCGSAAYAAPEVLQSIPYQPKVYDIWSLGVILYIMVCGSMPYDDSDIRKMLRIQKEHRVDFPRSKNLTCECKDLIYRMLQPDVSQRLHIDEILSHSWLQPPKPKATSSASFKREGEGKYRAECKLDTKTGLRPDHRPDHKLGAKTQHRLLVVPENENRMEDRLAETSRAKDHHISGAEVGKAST
The following applies: at 0.1 µM.

For assay [15], the target named is T4, Testis-specific serine/threonine-protein kinase 2 (Homo sapiens). The following applies: at 1 µM.
The target of assay [16] is Casein kinase I isoform alpha (Homo sapiens) (UniProt P48729). The following applies: at 0.1 µM.
Chain of Casein kinase I isoform alpha (Homo sapiens) (P48729 2-337 limits assumed): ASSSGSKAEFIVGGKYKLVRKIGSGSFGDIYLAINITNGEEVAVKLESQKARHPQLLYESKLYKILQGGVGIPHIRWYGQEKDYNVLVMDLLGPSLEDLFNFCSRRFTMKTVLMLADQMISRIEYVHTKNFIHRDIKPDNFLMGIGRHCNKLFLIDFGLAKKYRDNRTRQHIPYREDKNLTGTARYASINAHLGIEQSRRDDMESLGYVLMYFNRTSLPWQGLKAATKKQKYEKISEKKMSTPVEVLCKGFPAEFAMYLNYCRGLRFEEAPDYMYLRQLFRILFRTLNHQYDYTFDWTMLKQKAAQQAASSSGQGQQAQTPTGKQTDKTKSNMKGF
The target is the same in assay [17]. The settings on record: at 1 µM.
Assay [18] addresses Casein kinase I isoform gamma-1 (Homo sapiens) (UniProt Q9HCP0). The following applies: at 0.1 µM.
For assay [19] the target is unchanged. The following applies: at 1 µM.
Assay [20] deals with Casein kinase I isoform gamma-2 (Homo sapiens) (UniProt P78368). The following applies: at 0.1 µM.
Chain of Casein kinase I isoform gamma-2 (Homo sapiens) (P78368 whole entry, looked up, canonical isoform): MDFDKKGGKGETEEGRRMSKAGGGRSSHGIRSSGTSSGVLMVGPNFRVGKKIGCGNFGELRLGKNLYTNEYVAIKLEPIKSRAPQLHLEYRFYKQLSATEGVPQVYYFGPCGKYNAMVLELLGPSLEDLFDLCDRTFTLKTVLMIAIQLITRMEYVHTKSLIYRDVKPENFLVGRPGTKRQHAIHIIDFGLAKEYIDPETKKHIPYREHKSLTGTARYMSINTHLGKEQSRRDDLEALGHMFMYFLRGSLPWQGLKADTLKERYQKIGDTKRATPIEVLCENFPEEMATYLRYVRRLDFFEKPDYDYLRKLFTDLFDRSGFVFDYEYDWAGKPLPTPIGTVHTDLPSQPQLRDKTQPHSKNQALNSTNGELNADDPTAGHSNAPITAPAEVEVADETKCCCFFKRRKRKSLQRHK

Chain of Serine/threonine-protein kinase pim-2 (Homo sapiens) (Q9P1W9 whole entry, looked up): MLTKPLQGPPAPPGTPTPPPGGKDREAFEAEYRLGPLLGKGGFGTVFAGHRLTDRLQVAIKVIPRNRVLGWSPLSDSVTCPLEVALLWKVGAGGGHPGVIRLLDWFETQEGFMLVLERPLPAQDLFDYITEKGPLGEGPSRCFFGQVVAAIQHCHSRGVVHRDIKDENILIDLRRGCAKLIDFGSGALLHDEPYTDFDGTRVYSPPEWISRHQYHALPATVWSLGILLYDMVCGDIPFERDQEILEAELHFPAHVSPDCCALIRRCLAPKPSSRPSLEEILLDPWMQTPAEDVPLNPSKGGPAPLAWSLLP
Chain of Casein kinase I isoform gamma-1 (Homo sapiens) (Q9HCP0 whole entry, looked up, canonical isoform): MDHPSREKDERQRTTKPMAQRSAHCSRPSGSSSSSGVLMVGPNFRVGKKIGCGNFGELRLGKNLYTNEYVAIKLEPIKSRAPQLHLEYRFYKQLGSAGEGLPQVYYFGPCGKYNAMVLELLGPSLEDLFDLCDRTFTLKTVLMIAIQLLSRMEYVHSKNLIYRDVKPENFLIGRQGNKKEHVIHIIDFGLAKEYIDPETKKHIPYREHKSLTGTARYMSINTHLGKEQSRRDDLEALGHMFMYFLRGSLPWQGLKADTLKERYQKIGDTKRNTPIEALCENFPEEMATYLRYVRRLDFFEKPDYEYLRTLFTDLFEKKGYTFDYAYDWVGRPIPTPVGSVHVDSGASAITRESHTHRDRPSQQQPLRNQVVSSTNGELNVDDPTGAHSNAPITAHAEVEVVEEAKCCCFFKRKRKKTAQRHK
Chain of Serine/threonine-protein kinase SIK1 (Homo sapiens) (P57059 whole entry): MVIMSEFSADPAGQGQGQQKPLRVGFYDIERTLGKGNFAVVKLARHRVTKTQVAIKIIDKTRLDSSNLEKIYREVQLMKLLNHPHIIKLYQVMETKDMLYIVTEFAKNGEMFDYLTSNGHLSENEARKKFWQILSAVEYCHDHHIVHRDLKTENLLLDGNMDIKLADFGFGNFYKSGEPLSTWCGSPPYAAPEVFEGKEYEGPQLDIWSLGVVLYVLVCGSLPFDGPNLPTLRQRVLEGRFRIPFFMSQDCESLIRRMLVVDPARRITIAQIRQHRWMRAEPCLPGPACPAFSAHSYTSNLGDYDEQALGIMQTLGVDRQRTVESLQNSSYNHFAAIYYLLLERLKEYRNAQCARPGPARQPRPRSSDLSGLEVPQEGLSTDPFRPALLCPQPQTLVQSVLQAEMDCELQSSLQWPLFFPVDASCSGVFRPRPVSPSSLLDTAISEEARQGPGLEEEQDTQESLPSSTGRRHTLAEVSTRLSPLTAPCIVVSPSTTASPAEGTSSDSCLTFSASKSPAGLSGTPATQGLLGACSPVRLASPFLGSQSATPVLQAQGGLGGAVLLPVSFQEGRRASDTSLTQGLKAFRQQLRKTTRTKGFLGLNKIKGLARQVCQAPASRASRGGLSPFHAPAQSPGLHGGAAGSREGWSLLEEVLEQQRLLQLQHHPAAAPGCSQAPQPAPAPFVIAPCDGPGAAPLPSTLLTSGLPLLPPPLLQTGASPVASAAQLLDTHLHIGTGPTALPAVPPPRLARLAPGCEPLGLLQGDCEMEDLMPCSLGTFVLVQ

As for `c1cnn2ncc(-c3ccnc(NCCCN4CCOCC4)n3)c2c1`, the inhibition in assay [1] is -1.06%; in assay [2], -0.56%; in [3], -0.85%; in [4], 1.09%; in assay [5], 1.07%; in assay [6], 3.47%. For the same molecule, the inhibition is 6.56% in assay [7]; 3.35% in assay [8]; 2.87% in [9]; 0.82% in assay [10]; 1.95% in [11]; 3.58% in [12]. Besides, the inhibition is 2.58% in assay [13]; 2.3% in [14]; 1.85% in [15]; 2.74% in [16]; 16.4% in assay [17]; 3.57% in assay [18]. The inhibition in assay [19] was 4.83%; in assay [20], 3.07%.

`N#Cc1cccc(Nc2ncc(-c3ccccc3)o2)c1`: the inhibition in assay [1] amounted to 0.47%; in assay [2] it was 0.1%; in assay [3], 2.79%; in assay [4] it was 1.22%; in assay [5], 2.58%; in assay [6], 1.14%. Moreover, the inhibition is 4% in assay [7]; 1.76% in assay [8]; 4.74% in [9]; 1.05% in [10]; 3.86% in [11]; 3.9% in [12]. Also, the inhibition in [13] is 5.55%; in [14], 2.41%; in assay [15] it was 4.88%; in [16], 1.55%; in [17] it was 0.38%; in assay [18], 1.61%. Moreover, the inhibition turned out to be 3.03% in assay [19] and 1.82% in assay [20].

For the molecule `c1ccc(-c2n[nH]cc2-c2ccnc(-c3ccc(OCCn4ccnc4)cc3)c2)nc1`, the inhibition in assay [1] stood at 0.26%; in [2] it was 0.51%; in assay [3], 0.09%; in assay [4] it was 0.48%; in assay [5], 1.25%; in [6], 1.64%. Moreover, the inhibition in assay [7] stood at 6.26%; in assay [8] it was 0.8%; in assay [9], 10%; in assay [10], 0.6%; in assay [11], 0.29%; in [12] it was 1.73%. The inhibition was determined as 2.8% in [13]; 2.08% in assay [14]; 1.93% in [15]; 3.33% in assay [16]; 18.1% in assay [17]; 0.69% in assay [18]. The results for the inhibition in assay [19] and in assay [20] were 3.14% and 0.83%, respectively.

For `COc1cc2c(cc1Nc1nc(Nc3cccc(F)c3C(N)=O)c3cc[nH]c3n1)N(C(=O)CN1CCN(C(C)C)CC1)CC2`, the inhibition in assay [1] worked out at 0.2%; in [2], 0.01%; in [3], 1.84%; in assay [4], 0.57%; in assay [5], 1.03%; in assay [6], 5.86%. In addition, the inhibition amounted to 8.52% in assay [7]; 3.09% in assay [8]; 0.18% in assay [9]; 2.33% in [10]; 3.05% in assay [11]; 5.1% in assay [12]. Further, the inhibition stood at 31.9% in assay [13]; 2.49% in assay [14]; 12.4% in assay [15]; 1.84% in [16]; 11.4% in assay [17]; 2.53% in assay [18]. The results for the inhibition in [19] and in [20] were 5.76% and 2.46%, respectively.

In the case of `CC1(C)CC(n2cnc(-c3ccc(F)cc3)c2-c2ccnc(N)n2)CC(C)(C)N1`, the inhibition in [1] was 0.96%; in assay [2] it was -0.62%; in [3], 0.93%; in assay [4], 0.28%; in assay [5] it was 0.93%; in assay [6], 0.72%. In addition, the inhibition in assay [7] is 3.05%; in assay [8], 1.72%; in assay [9] it was 1.15%; in assay [10] it was 0.42%; in assay [11], 0.35%; in assay [12] it was 1.43%. In addition, the inhibition in [13] amounted to 2.2%; in assay [14], 0.62%; in [15] it was 2.34%; in assay [16], 12.5%; in [17], 58.5%; in assay [18], 0.31%. Moreover, the figures for the inhibition in assay [19] and in [20] were 2.25% and 0.35%, respectively.

Turning to `CS(=O)(=O)CCNCc1ccc(-c2ccc3ncnc(Nc4ccc(OCc5ccccc5)cc4)c3c2)o1`, the inhibition in assay [1] is 0.74%; in [2], 0.79%; in [3], 1.6%; in assay [4], 1.45%; in assay [5] it was 1.42%; in assay [6] it was 4.11%. The inhibition in assay [7] worked out at 9.04%; in [8], 3.65%; in [9], 6.41%; in [10], 3.64%; in [11] it was 3.03%; in assay [12], 3.31%. The inhibition in [13] came out at 4.28%; in [14], 5.73%; in assay [15] it was 2.17%; in assay [16], 4.49%; in [17] it was 1.55%; in assay [18], 2.67%. The inhibition in assay [19] is 3.35%; in assay [20], 2.72%.

Regarding `NS(=O)(=O)c1ccc(N/N=C2\C(=O)Nc3cccc(CCc4ccncc4)c32)cc1`, the inhibition turned out to be 0.64% in assay [1]; 0.22% in assay [2]; 0.75% in assay [3]; 0.36% in assay [4]; 0.28% in [5]; 1.17% in [6]. Also, the inhibition in assay [7] was 2.64%; in assay [8] it was 2.91%; in [9], -0.94%; in assay [10] it was 1.99%; in assay [11], 4.17%; in assay [12] it was 2.49%. Also, the inhibition in assay [13] is 1.9%; in [14] it was 0.54%; in assay [15], 1.32%; in assay [16], 1.84%; in assay [17], -0.19%; in assay [18] it was 0.44%. Besides, the figures for the inhibition in assay [19] and in [20] were 0.85% and 0.15%, respectively.

Broadly, the inhibition is the change of the read-out against control, counted positive when it falls.
